Measurements as given in the supplement of paper PMC8728848.
About 410 targets per protein were measured; listed, in parts, are those with the strongest signals and a random draw of the rest.

Key:
Test in all cases: glycan array binding signal (z-score within array); higher = stronger binding
Conditions in all cases: glycan notation: IUPAC condensed, linker removed
[1] = target: Fuc(a1-2)Gal(b1-3)[Fuc(a1-4)]GlcNAc(b1-2)Man(a1-3)[Fuc(a1-2)Gal(b1-3)[Fuc(a1-4)]GlcNAc(b1-2)Man(a1-3)]Man(b1-4)GlcNAc(b1-4)GlcNAc
Summary of the method: (§1)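 Glycan array binding is given as a within-array Z-score, which can be read as non-binding when negative. The arrays, 3228 of them, came from the Consortium for Functional Glycomics database and were retained only where the protein sequence was available. Z-scores were averaged across arrays of the same protein sequence at different concentrations or buffers and across linkers.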

[2] = target: Fuc(a1-2)Gal(b1-4)Fuc(a1-3)]GlcNAc(b1-2)Man(a1-3)[Fuc(a1-2)Gal(b1-4)[Fuc(a1-3)]GlcNAc(b1-2)Man(a1-6)]Man(b1-4)GlcNAc(b1-4)GlcNAc
Summary of the method: as §1

[3] = target: Fuc(a1-2)Gal(b1-4)GlcNAc(b1-3)[Fuc(a1-3)[Gal(b1-4)]GlcNAc(b1-6)]Gal(b1-4)Glc
Summary of the method: as §1

[4] = target: Fuc(a1-2)Gal(b1-4)GlcNAc6S
Summary of the method: as §1

[5] = target: Fuc(a1-2)Gal(b1-4)[Fuc(a1-3)]GlcNAc(b1-3)GalNAc
Summary of the method: as §1

[6] = target: Fuc(a1-2)[Gal(a1-3)]Gal(b1-4)[Fuc(a1-3)]Glc
Summary of the method: as §1

[7] = target: Fuc(a1-2)[GalNAc(a1-3)]Gal(b1-3)GlcNAc(b1-2)Man(a1-3)[Fuc(a1-2)[GalNAc(a1-3)]Gal(b1-3)GlcNAc(b1-2)Man(a1-6)]Man(b1-4)GlcNAc(b1-4)[Fuc(a1-6)]GlcNAc
Summary of the method: as §1

[8] = target: Fuc(a1-2)[GalNAc(a1-3)]Gal(b1-4)GlcNAc
Summary of the method: as §1

Gal(a1-3)Gal(b1-3)GlcNAc = target: Gal(a1-3)Gal(b1-3)GlcNAc
Summary of the method: as §1

Gal(a1-4)Gal(b1-4)Glc = target: Gal(a1-4)Gal(b1-4)Glc
Summary of the method: as §1

[9] = target: Gal(a1-4)Gal(b1-4)GlcNAc(b1-2)Man(a1-3)[Gal(a1-4)Gal(b1-4)GlcNAc(b1-2)Man(a1-6)]Man(b1-4)GlcNAc(b1-4)GlcNAc
Summary of the method: as §1

[10] = target: Gal(b1-3)[Fuc(a1-4)]GlcNAc(b1-2)Man
Summary of the method: as §1

Gal(b1-4)Gal = target: Gal(b1-4)Gal
Summary of the method: as §1

[11] = target: Gal(b1-4)GlcNAc(a1-6)Gal(b1-4)GlcNAc
Summary of the method: as §1

[12] = target: Gal(b1-4)GlcNAc(b1-2)Man(a1-3)[Gal(b1-4)GlcNAc(b1-2)Man(a1-6)]Man(b1-4)GlcNAc(b1-4)GlcNAc
Summary of the method: as §1

[13] = target: Gal(b1-4)GlcNAc(b1-2)Man(a1-6)Man(b1-4)GlcNAc(b1-4)GlcNAc
Summary of the method: as §1

[14] = target: Gal(b1-4)GlcNAc(b1-3)Gal(b1-4)Glc
Summary of the method: as §1

[15] = target: Gal(b1-4)GlcNAc(b1-3)Gal(b1-4)GlcNAc(b1-2)Man(a1-3)[Gal(b1-4)GlcNAc(b1-3)Gal(b1-4)GlcNAc(b1-2)Man(a1-6)]Man(b1-4)GlcNAc(b1-4)GlcNAc
Summary of the method: as §1

[16] = target: Gal(b1-4)GlcNAc(b1-3)[Fuc(a1-3)GlcNAc(b1-6)]Gal(b1-4)Glc
Summary of the method: as §1

Gal3S4S(b1-4)GlcNAc = target: Gal3S4S(b1-4)GlcNAc
Summary of the method: as §1

Gal3S6S(b1-4)GlcNAc6S = target: Gal3S6S(b1-4)GlcNAc6S
Summary of the method: as §1

Gal6S(b1-3)GlcNAc = target: Gal6S(b1-3)GlcNAc
Summary of the method: as §1

[17] = target: GalNAc(b1-3)Gal(a1-4)Gal(b1-4)GlcNAc
Summary of the method: as §1

GalNAc(b1-3)GlcNAc = target: GalNAc(b1-3)GlcNAc
Summary of the method: as §1

GalNAc(b1-4)Gal(b1-4)Glc = target: GalNAc(b1-4)Gal(b1-4)Glc
Summary of the method: as §1

GalNAc3S(b1-4)GlcNAc = target: GalNAc3S(b1-4)GlcNAc
Summary of the method: as §1

[18] = target: GalNAc3S(b1-4)[Fuc(a1-3)]GlcNAc
Summary of the method: as §1

GalNAc4S6S(b1-4)GlcNAc = target: GalNAc4S6S(b1-4)GlcNAc
Summary of the method: as §1

[19] = target: GlcNAc(b1-2)Man(a1-3)[GlcNAc(b1-2)Man(a1-6)]Man(b1-4)GlcNAc(b1-4)[Fuc(a1-6)]GlcNAc
Summary of the method: as §1

[20] = target: GlcNAc(b1-2)[GlcNAc(b1-4)]Man(a1-3)[GlcNAc(b1-4)][GlcNAc(b1-2)Man(a1-6)]Man(b1-4)GlcNAc(b1-4)GlcNAc
Summary of the method: as §1

[21] = target: GlcNAc(b1-3)Gal(b1-4)GlcNAc
Summary of the method: as §1

[22] = target: GlcNAc(b1-3)Gal(b1-4)GlcNAc(b1-3)Gal(b1-4)GlcNAc(b1-3)Gal(b1-4)GlcNAc(b1-3)Gal(b1-4)GlcNAc(b1-2)[GlcNAc(b1-3)Gal(b1-4)GlcNAc(b1-3)Gal(b1-4)GlcNAc(b1-3)Gal(b1-4)GlcNAc(b1-3)Gal(b1-4)GlcNAc(b1-6)]Man(a1-6)[GlcNAc(b1-3)Gal(b1-4)GlcNAc(b1-3)Gal(b1-4)GlcNAc(b1-3)Gal(b1-4)GlcNAc(b1-3)Gal(b1-4)GlcNAc(b1-2)Man(a1-3)]Man(b1-4)GlcNAc(b1-4)[Fuc(a1-6)]GlcNAc
Summary of the method: as §1

[23] = target: GlcNAc(b1-4)Gal(b1-4)GlcNAc
Summary of the method: as §1

GlcNAc(b1-6)GalNAc = target: GlcNAc(b1-6)GalNAc
Summary of the method: as §1

[24] = target: Man(a1-2)Man(a1-3)[Man(a1-6)]Man(a1-6)[Man(a1-2)Man(a1-3)]Man(b1-4)GlcNAc(b1-4)GlcNAc
Summary of the method: as §1

[25] = target: Neu5Ac(a2-3)Gal(b1-3)[Fuc(a1-4)]GlcNAc
Summary of the method: as §1

[26] = target: Neu5Ac(a2-3)Gal(b1-4)[Fuc(a1-3)]GlcNAc
Summary of the method: as §1

[27] = target: Neu5Ac(a2-3)Gal(b1-4)[Fuc(a1-3)]GlcNAc(b1-6)[Neu5Ac(a2-3)Gal(b1-3)]GalNAc
Summary of the method: as §1

Neu5Ac(a2-6)Gal = target: Neu5Ac(a2-6)Gal
Summary of the method: as §1

[28] = target: Neu5Ac(a2-6)Gal(b1-4)GlcNAc(b1-2)Man(a1-3)Man(b1-4)GlcNAc(b1-4)GlcNAc
Summary of the method: as §1

[29] = target: Neu5Ac(a2-6)Gal(b1-4)GlcNAc(b1-2)Man(a1-6)[Gal(b1-4)GlcNAc(b1-2)Man(a1-3)]Man(b1-4)GlcNAc(b1-4)GlcNAc
Summary of the method: as §1

[30] = target: Neu5Ac(a2-6)Gal(b1-4)GlcNAc(b1-3)Gal(b1-4)GlcNAc(b1-3)Gal(b1-4)GlcNAc(b1-2)Man(a1-3)[Neu5Ac(a2-6)Gal(b1-4)GlcNAc(b1-3)Gal(b1-4)GlcNAc(b1-3)Gal(b1-4)GlcNAc(b1-2)Man(a1-6)]GalNAc
Summary of the method: as §1

[31] = target: Neu5Ac(a2-6)Gal(b1-4)GlcNAc(b1-3)Gal(b1-4)GlcNAc(b1-6)[Gal(b1-3)]GalNAc
Summary of the method: as §1

[32] = target: Neu5Ac(a2-6)Gal(b1-4)GlcNAc(b1-3)[Neu5Ac(a2-6)Gal(b1-4)GlcNAc(b1-6)]GalNAc
Summary of the method: as §1

[33] = target: Neu5Ac(a2-6)Gal(b1-4)GlcNAc(b1-6)GalNAc
Summary of the method: as §1

[34] = target: Neu5Ac(a2-6)GlcNAc(b1-4)GlcNAc
Summary of the method: as §1

[35] = target: Neu5Ac(a2-8)Neu5Ac(a2-3)[GalNAc(b1-4)]Gal(b1-4)Glc
Summary of the method: as §1

[36] = target: Neu5Ac(a2-8)Neu5Ac(a2-8)Neu5Ac(a2-3)Gal(b1-4)Glc
Summary of the method: as §1

[37] = target: Neu5Ac(a2-8)Neu5Ac(a2-8)Neu5Ac(a2-8)Neu5Ac(a2-3)[GalNAc(b1-4)]Gal(b1-4)Glc
Summary of the method: as §1

[38] = target: Neu5Ac9Ac(a2-3)Gal(b1-3)GlcNAc
Summary of the method: as §1

[39] = target: Neu5Ac9Ac(a2-3)Gal(b1-4)GlcNAc
Summary of the method: as §1

B1: CC1G-11630 (Coprinopsis cinerea), A8P462 (protein)
chain: MTTEAKIKLKAVVYWELVFDYDNSSNTGEITQSYTVKISQTSTRSTFASEVSTTTIDTLTKNNQEVDVGASYGAISANVSASWEHSEEVNNMLEKTTQTSTEDTYTVETEETRSYTIGPGGMLSLFQKHFSGPGMHVAFDVFTTDLELAKERTEIDIDVDVEAIRFVREIRVVYTDIMSEAPGDHVREINGKNPDINYGFNGKFVWLVPEQTRKTAQALTNVEFVSQAESDDRYWDLAAGAGGSNRYLIPVYDTNNKDKIYELALWRSDSYITHDKVKAAGWSGTTGDINSGRGGTYLNLVWKTRHAY
In the case of B1, the “glycan array binding signal (z-score)” value [1] is reported as 2.22, the “glycan array binding signal (z-score)” value [2] is reported as 1.38 and the “glycan array binding signal (z-score)” value [3] is reported as -0.581. The “glycan array binding signal (z-score)” value [4] was 0.388, the “glycan array binding signal (z-score)” value [5] was 0.411 and the “glycan array binding signal (z-score)” value [6] was -0.641. The “glycan array binding signal (z-score)” value [7] was -0.174, the “glycan array binding signal (z-score)” value [8] was -0.601 and the “glycan array binding signal (z-score)” value (Gal(a1-3)Gal(b1-3)GlcNAc) was 6.02. For the same binder, the “glycan array binding signal (z-score)” value (Gal(a1-4)Gal(b1-4)Glc) was 0.088, the “glycan array binding signal (z-score)” value [9] was 0.102 and the “glycan array binding signal (z-score)” value [10] was 2.23. For the same binder, the “glycan array binding signal (z-score)” value (Gal(b1-4)Gal) was 1.01, the “glycan array binding signal (z-score)” value [11] was -0.631 and the “glycan array binding signal (z-score)” value [12] was -0.378. The “glycan array binding signal (z-score)” value [13] was -0.208, the “glycan array binding signal (z-score)” value [14] was -0.507 and the “glycan array binding signal (z-score)” value [15] was 2.49. For the same binder, the “glycan array binding signal (z-score)” value [16] was -0.538, the “glycan array binding signal (z-score)” value (Gal3S4S(b1-4)GlcNAc) was 3.27 and the “glycan array binding signal (z-score)” value (Gal3S6S(b1-4)GlcNAc6S) was 2.52. The “glycan array binding signal (z-score)” value (Gal6S(b1-3)GlcNAc) was -0.544, the “glycan array binding signal (z-score)” value [17] was 0.165 and the “glycan array binding signal (z-score)” value (GalNAc(b1-3)GlcNAc) was -0.463. The “glycan array binding signal (z-score)” value (GalNAc(b1-4)Gal(b1-4)Glc) was 1.99, the “glycan array binding signal (z-score)” value (GalNAc3S(b1-4)GlcNAc) was -0.609 and the “glycan array binding signal (z-score)” value [18] was 0.036. The “glycan array binding signal (z-score)” value (GalNAc4S6S(b1-4)GlcNAc) was 0.25, the “glycan array binding signal (z-score)” value [19] was -0.33 and the “glycan array binding signal (z-score)” value [20] was -0.368. For the same binder, the “glycan array binding signal (z-score)” value [21] was -0.538, the “glycan array binding signal (z-score)” value [22] was 5.85 and the “glycan array binding signal (z-score)” value [23] was -0.152. For the same binder, the “glycan array binding signal (z-score)” value (GlcNAc(b1-6)GalNAc) was -0.182, the “glycan array binding signal (z-score)” value [24] was -0.164 and the “glycan array binding signal (z-score)” value [25] was -0.138. The “glycan array binding signal (z-score)” value [26] was -0.567, the “glycan array binding signal (z-score)” value [27] was 0.186 and the “glycan array binding signal (z-score)” value (Neu5Ac(a2-6)Gal) was -0.074. The “glycan array binding signal (z-score)” value [28] was -0.49, the “glycan array binding signal (z-score)” value [29] was 15.9 and the “glycan array binding signal (z-score)” value [30] was 2.1. The “glycan array binding signal (z-score)” value [31] was 0.078, the “glycan array binding signal (z-score)” value [32] was 0.001 and the “glycan array binding signal (z-score)” value [33] was 2.18. For the same binder, the “glycan array binding signal (z-score)” value [34] was -0.717, the “glycan array binding signal (z-score)” value [35] was 0.069 and the “glycan array binding signal (z-score)” value [36] was -0.108. The “glycan array binding signal (z-score)” value [37] was -0.33, the “glycan array binding signal (z-score)” value [38] was 0.279 and the “glycan array binding signal (z-score)” value [39] was -0.202.
